PubChem BioAssay (Tox21)
Values joined by “and” are separate entries in the source; they are usually repeats but may differ in a detail not shown here. Equal entries are not always repeated. Results filed as inconclusive are left out. Active and inactive are the calls of the source. The call rests on the fitted dose curve; in most records, active means well fitted inhibition curve with a large enough effect in the repeat runs; inconclusive means weak or mixed curves; inactive means no such curve, though single readings can be large or run the other way.

What follows are molecules tested against Cytochrome P450 1A2 (Homo sapiens) (UniProt P05177) (assay: Cytochrome P450 Family 1 Subfamily A Member 2 (CYP1A2) small molecule antagonists: luciferase reporter qHTS assay (AID 1671199; further: nearly all actives have a fitted effect of over 50% in size)). Conditions: P450-Glo CYP1A2 enzyme, luciferin luminescence, 1 h; series mostly up to 115 µM; activity change, negative = inhibition: at the top concentration.
Summary of the method: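 Compounds were incubated with CYP1A2 and a luminogenic proluciferin substrate for 10 min at room temperature before the reaction was started with NADPH regeneration solution. After 1 h, detection reagent was added and light output, proportional to CYP activity, was recorded.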
On the % scale 0 is the no-effect control and ±100 the full control effect; potency means the concentration at half of the fitted maximal effect.

Sequence of Cytochrome P450 1A2 (Homo sapiens) (P05177 whole entry, looked up): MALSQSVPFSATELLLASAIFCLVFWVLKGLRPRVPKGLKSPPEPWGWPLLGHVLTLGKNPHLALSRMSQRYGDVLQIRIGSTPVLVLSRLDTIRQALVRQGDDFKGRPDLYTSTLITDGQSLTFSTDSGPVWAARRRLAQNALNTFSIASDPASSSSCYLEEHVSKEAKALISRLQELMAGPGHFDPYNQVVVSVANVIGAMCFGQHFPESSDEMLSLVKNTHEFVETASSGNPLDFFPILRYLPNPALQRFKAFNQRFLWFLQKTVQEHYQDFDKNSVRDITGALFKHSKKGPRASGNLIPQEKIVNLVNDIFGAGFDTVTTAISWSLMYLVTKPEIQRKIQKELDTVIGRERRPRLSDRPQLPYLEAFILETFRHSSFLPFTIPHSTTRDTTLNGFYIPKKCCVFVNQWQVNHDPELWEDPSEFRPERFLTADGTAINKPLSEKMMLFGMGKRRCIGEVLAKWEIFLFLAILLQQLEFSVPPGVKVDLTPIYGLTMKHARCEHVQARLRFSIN

SMILES	activity change, negative = inhibition	Potency
CC(C)CC(C)N (stereo not drawn)	-15.8% (inactive)	–
O=C1C=CC(=O)c2ccccc21	–	25.2 µM (active)
COC(=O)N(C(=O)N1COC2(C(=O)OC)Cc3cc(Cl)ccc3C2=N1)c1ccc(OC(F)(F)F)cc1 (stereo not drawn)	-15.3% [at 53 µM] (inactive)	–
CC(Cc1ccc(C(C)(C)C)cc1)CN1C[C@@H](C)O[C@@H](C)C1 (stereo partly drawn)	–	39.9 µM (active)
Cc1cccc(OP(=O)(Oc2cccc(C)c2)Oc2cccc(C)c2)c1	–	28.3 µM (active)
Oc1ccccc1Br	-18.3% (inactive)	–
Cc1cc(Cl)ccc1O[C@H](C)C(=O)O	3.19% (inactive)	–
[Cl][Sb]([Cl])[Cl]	-1.5% (inactive)	–
N#C/C=C/C#N	–	29.6 µM (active)
C=CC(=O)N(C)C	2.07% (inactive)	–
CCCOCC(=Nc1ccc(Cl)cc1C(F)(F)F)n1ccnc1	–	8.94 µM (active)
CN(CCCC(O)c1cccnc1)N=O (stereo not drawn)	-3.3% (inactive)	–
CC(C)CC(C)Nc1ccc(Nc2ccccc2)cc1 (stereo not drawn)	–	22.1 µM (active)
CC(O)C#N (stereo not drawn)	-14.1% (inactive)	–
c1ccc2cc3c(cc2c1)-c1cccc2cccc-3c12	–	0.197 µM (active)
N#CNC#N	-21.4% (inactive)	–
CCOP(=S)(OCC)SCS(=O)(=O)CC	–	35.6 µM (active)
ClC(Cl)=C(c1ccc(Cl)cc1)c1ccc(Cl)cc1	–	5.78 µM (active) and 5.64 µM (active)
Clc1ccc(CCC(Cn2ccnc2)Sc2c(Cl)cccc2Cl)cc1 (stereo not drawn)	–	15.5 µM (active)
Nc1ccc(Sc2ccc(N)cc2)cc1	–	35.6 µM (active)
O=C(O)C1C2CCC(O2)C1C(=O)O (stereo not drawn)	–	inactive
c1cc[c]([Sb]([c]2ccccc2)[c]2ccccc2)cc1	-14.8% (inactive)	–
Oc1c(Br)c(Br)c(Br)c(Br)c1Br	–	56.8 µM (active)
